According to PubChem BioAssay:
The source made the active and inactive calls.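 How the source made its calls: active means thallium flux through the channel raised or lowered by more than 3 SD from vehicle-only wells, actives on both sides; inactive means the rest.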

Key:
Assay in all cases: BK channel mutant inhibitors and activators – cell-based, U2OS BacMam, thallium flux, beta subunits, selectivity assay, profiling panel (AID 1259406);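 further: initial slope of Thallos dye fluorescence rise after thallium is added; log ratio against the mean of 0.3% DMSO vehicle wells on the same plate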
F380Y = conditions: U2OS BacMam BK variants, at 30 µM
F380Y/beta1 = conditions: U2OS BacMam BK variants, at 30 µM
F380Y/beta2Delta = conditions: U2OS BacMam BK variants, at 30 µM
F380Y/beta4 = conditions: U2OS BacMam BK variants, at 30 µM
[1] = biological target: Calcium-activated potassium channel subunit alpha-1 (Homo sapiens) + Leucine-rich repeat-containing protein 26 (Homo sapiens) (UniProt Q12791+Q2I0M4); conditions: U2OS BacMam BK variants, F380Y/Slo1WT/gamma1, at 30 µM
R275C = conditions: U2OS BacMam BK variants, at 30 µM
R275C/beta1 = conditions: U2OS BacMam BK variants, at 30 µM
R275C/beta2Delta = conditions: U2OS BacMam BK variants, at 30 µM
R275C/beta4 = conditions: U2OS BacMam BK variants, at 30 µM
R275C/Slo1WT/beta2 = conditions: U2OS BacMam BK variants, at 30 µM

Measured: log fold change Tl+ flux

Sequence of Calcium-activated potassium channel subunit alpha-1 (Homo sapiens) + Leucine-rich repeat-containing protein 26 (Homo sapiens) (Q2I0M4 whole entry, looked up, one chain of several): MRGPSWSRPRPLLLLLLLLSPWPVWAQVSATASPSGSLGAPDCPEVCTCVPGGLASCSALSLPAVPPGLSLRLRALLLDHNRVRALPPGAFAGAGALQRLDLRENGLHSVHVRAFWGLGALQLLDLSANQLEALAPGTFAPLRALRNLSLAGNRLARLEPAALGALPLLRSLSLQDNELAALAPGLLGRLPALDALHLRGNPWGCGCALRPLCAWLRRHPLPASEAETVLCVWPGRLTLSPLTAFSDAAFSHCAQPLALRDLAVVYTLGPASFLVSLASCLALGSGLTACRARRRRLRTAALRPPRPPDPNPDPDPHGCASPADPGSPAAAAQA

O=C(O)C(Cc1ccccc1[N+](=O)[O-])=NNc1ccccc1
inactive: F380Y 0.0136 | F380Y/beta1 0.0239 | F380Y/beta2Delta 0.0162 | F380Y/beta4 0.0888 | [1] 0.0895 | R275C 0.0387 | R275C/beta1 0.0681 | R275C/beta2Delta 0.0201 | R275C/beta4 0.0231 | R275C/Slo1WT/beta2 0.00699

CCOC(=O)c1ccc(N2CCOCC2)c(N=Cc2cc(Cl)cc(Cl)c2O)c1
active: F380Y/beta1 0.162 | F380Y/beta4 0.0975 | R275C/beta1 0.163 | R275C/beta2Delta 0.0906 | R275C/beta4 0.128
inactive: F380Y 0.0511 | F380Y/beta2Delta 0.0876 | [1] 0.0345 | R275C -0.00571 | R275C/Slo1WT/beta2 0.0153

NS(=O)(=O)c1cccc(NC(=O)c2cccnc2Oc2ccccc2)c1
inactive: F380Y -0.000714 | F380Y/beta1 0.008 | F380Y/beta2Delta 0.0103 | F380Y/beta4 -0.015 | [1] -0.0607 | R275C -0.0268 | R275C/beta1 -0.0191 | R275C/beta2Delta 0.01 | R275C/beta4 0.00433 | R275C/Slo1WT/beta2 -0.0182

COC(=O)Cc1cccc2c(=O)c3ccccc3oc12
inactive: F380Y 0.00439 | F380Y/beta1 -0.00882 | F380Y/beta2Delta 0.0497 | F380Y/beta4 0.0357 | [1] 0.00575 | R275C 0.0179 | R275C/beta1 -0.0476 | R275C/beta2Delta 0.00558 | R275C/beta4 0.00377 | R275C/Slo1WT/beta2 0.049

O=S(=O)(Oc1ccc(F)cc1F)c1cccc(S(=O)(=O)Oc2ccc(F)cc2F)c1
inactive: F380Y/beta1 -0.0152 | F380Y/beta2Delta 0.00173 | R275C/beta2Delta -0.0138 | R275C/Slo1WT/beta2 -0.0996
active: F380Y -0.193 | F380Y/beta4 -0.485 | [1] -0.264 | R275C -0.229 | R275C/beta1 -0.209 | R275C/beta4 -0.144

O=C(CNc1cc(C(F)(F)F)cc(C(F)(F)F)c1)c1ccc(Cl)cc1
inactive: F380Y -0.0386 | F380Y/beta1 0.0507 | F380Y/beta2Delta -0.00515 | F380Y/beta4 -0.0229 | [1] -0.0851 | R275C 0.0058 | R275C/beta1 0.0119 | R275C/beta2Delta 0.000503 | R275C/beta4 0.0102 | R275C/Slo1WT/beta2 0.0351

COC(=O)c1ccc(S(=O)(=O)NNc2ncnc3cc(C(C)(C)C)sc23)n1C
inactive: F380Y 0.00239 | F380Y/beta1 0.00797 | F380Y/beta2Delta 0.0347 | F380Y/beta4 0.0667 | [1] 0.00885 | R275C 0.0131 | R275C/beta1 -0.027 | R275C/beta2Delta 0.00378 | R275C/beta4 -0.0156 | R275C/Slo1WT/beta2 0.0399

CC(C)=CC(C)=NNc1c([N+](=O)[O-])cc(C(F)(F)F)cc1[N+](=O)[O-]
inactive: F380Y 0.0422 | F380Y/beta1 0.0383 | F380Y/beta2Delta 0.0202 | F380Y/beta4 0.0221 | [1] -0.0328 | R275C 0.043 | R275C/beta1 -0.0463 | R275C/beta2Delta -0.0753 | R275C/beta4 -0.00952 | R275C/Slo1WT/beta2 0.0191

OC(Cc1ccccc1)(c1ccccc1)c1ccccc1N=Cc1ccc2c(c1)OCO2 (stereo not given)
inactive: F380Y 0.00821 | F380Y/beta1 0.0126 | F380Y/beta2Delta -0.0347 | F380Y/beta4 -0.0765 | [1] -0.0874 | R275C -0.0385 | R275C/beta1 -0.0387 | R275C/beta2Delta -0.0661 | R275C/beta4 -0.00775 | R275C/Slo1WT/beta2 -0.0302

Cc1ccccc1S(=O)(=O)NCc1ccc(N2CCN(C)CC2)cc1
inactive: F380Y -0.0156 | F380Y/beta1 -0.00969 | F380Y/beta2Delta 0.0214 | F380Y/beta4 0.0231 | [1] 0.0153 | R275C -0.00175 | R275C/beta1 0.0272 | R275C/beta2Delta 0.0013 | R275C/beta4 0.0244 | R275C/Slo1WT/beta2 -0.0187

COc1ccc(CNCc2cc(OC)c(OC)c(OC)c2)cc1
inactive: F380Y -0.0783 | F380Y/beta1 0.0429 | F380Y/beta2Delta -0.0785 | [1] -0.099 | R275C -0.0423 | R275C/beta1 0.0356 | R275C/beta4 -0.0177
active: F380Y/beta4 -0.1 | R275C/beta2Delta -0.0892 | R275C/Slo1WT/beta2 -0.102

O=S(=O)(Nc1ccccc1SCc1ccc2nonc2c1)c1cccs1
inactive: F380Y/beta1 -0.065 | F380Y/beta2Delta -0.0553 | R275C/beta1 0.0365 | R275C/beta2Delta -0.00587 | R275C/beta4 -0.0288
active: F380Y -0.159 | F380Y/beta4 -0.14 | [1] -0.142 | R275C -0.262 | R275C/Slo1WT/beta2 -0.239

Cc1nnc(-c2ccccn2)[nH]c1=O
inactive: F380Y -0.0188 | F380Y/beta1 -0.0365 | F380Y/beta2Delta -0.0191 | F380Y/beta4 -0.0613 | [1] 0.0158 | R275C 0.0139 | R275C/beta1 -0.0558 | R275C/beta2Delta 0.00421 | R275C/beta4 -0.00382 | R275C/Slo1WT/beta2 0.0227

FC(F)(F)c1cc(-c2noc(-c3ccc4c(c3)CCO4)n2)cc(C(F)(F)F)c1
active: F380Y 0.118 | F380Y/beta1 0.292 | F380Y/beta2Delta 0.24 | F380Y/beta4 0.269 | R275C/beta1 0.191 | R275C/beta2Delta 0.182 | R275C/beta4 0.0808
inactive: [1] 0.0774 | R275C 0.0291 | R275C/Slo1WT/beta2 -0.0138

Cc1cc2nccc(-c3cccnc3)n2n1
inactive: F380Y -0.0198 | F380Y/beta1 -0.0232 | F380Y/beta2Delta 0.0219 | F380Y/beta4 -0.0149 | [1] -0.0534 | R275C 0.00294 | R275C/beta1 -0.00487 | R275C/beta2Delta -0.00124 | R275C/beta4 0.00702 | R275C/Slo1WT/beta2 -0.00651

O=C(Nc1ccc(OC(F)(F)F)cc1)Nc1cc(C(F)(F)F)ccc1N1CCOCC1
inactive: F380Y 0.0283 | F380Y/beta1 -0.00979 | F380Y/beta2Delta 0.0491 | F380Y/beta4 -0.00808 | [1] 0.0378 | R275C 0.022 | R275C/beta1 0.0354 | R275C/beta2Delta -0.0143 | R275C/beta4 -0.0232 | R275C/Slo1WT/beta2 -0.0238

COc1ccc(C(C)=NO)cc1CN1CCCC1
inactive: F380Y 0.00748 | F380Y/beta1 0.0291 | F380Y/beta2Delta 0.0236 | F380Y/beta4 0.062 | [1] 0.0507 | R275C 0.0203 | R275C/beta1 0.0511 | R275C/beta2Delta -0.0181 | R275C/beta4 -0.0237 | R275C/Slo1WT/beta2 0.0863

CC(C)(C)c1cc2nc(C(F)(F)F)cc(NN=Cc3ccccc3)n2n1
inactive: F380Y 0.0101 | F380Y/beta1 0.0617 | F380Y/beta2Delta 0.0191 | F380Y/beta4 -0.0217 | [1] -0.0501 | R275C -0.0499 | R275C/beta1 -0.0176 | R275C/beta2Delta -0.0336 | R275C/beta4 -0.0304 | R275C/Slo1WT/beta2 -0.0137

Cc1ccc(C2=C(c3ccccc3)C(=O)C(c3ccccc3)=C2c2ccc(Cl)cc2)cc1
inactive: F380Y -0.00103 | F380Y/beta1 -0.0199 | F380Y/beta2Delta 0.00394 | F380Y/beta4 -0.0256 | [1] 0.0117 | R275C 0.0143 | R275C/beta1 -0.08 | R275C/beta2Delta 0.0554 | R275C/beta4 -0.0334 | R275C/Slo1WT/beta2 -0.0207

CC(=O)N(C(C)=O)c1ccc2c3c(cccc13)CC2
inactive: F380Y 0.051 | F380Y/beta1 -0.00187 | F380Y/beta2Delta -0.0119 | F380Y/beta4 -0.0487 | [1] -0.0226 | R275C 0.0133 | R275C/beta1 0.0421 | R275C/beta2Delta -0.00855 | R275C/beta4 0.0484 | R275C/Slo1WT/beta2 0.0138

COC(=O)CC1(C(=O)OC)Oc2ccc(Br)cc2C(=O)N1c1cccc(Cl)c1Cl (stereo not given)
active: F380Y -0.195 | F380Y/beta1 0.188 | F380Y/beta4 -0.677 | [1] -0.246 | R275C -0.108 | R275C/beta4 -0.204
inactive: F380Y/beta2Delta -0.0998 | R275C/beta1 0.102 | R275C/beta2Delta 0.0176 | R275C/Slo1WT/beta2 -0.0135

CCCCCc1c(C)nc(-c2ccccn2)[nH]c1=O
inactive: F380Y -0.0547 | F380Y/beta1 -0.0236 | F380Y/beta2Delta -0.0415 | F380Y/beta4 -0.0388 | [1] -0.0142 | R275C 0.00744 | R275C/beta1 0.00404 | R275C/beta2Delta 0.0392 | R275C/beta4 0.0188 | R275C/Slo1WT/beta2 -0.0181

O=C(NC(=O)c1ccccc1Oc1ccc(Cl)cc1Cl)Nc1cc(Cl)cc(Cl)c1
inactive: F380Y 0.0204 | F380Y/beta1 0.0216 | F380Y/beta2Delta -0.00408 | F380Y/beta4 -0.00832 | [1] 0.0199 | R275C 0.0363 | R275C/beta1 -0.0332 | R275C/beta2Delta 0.00447 | R275C/beta4 0.0362 | R275C/Slo1WT/beta2 -0.00947

Cc1c(C(=O)Nc2ccc(N3CCOCC3)c(Cl)c2)cnn1-c1ccc(F)cc1
inactive: F380Y -0.0177 | F380Y/beta1 -0.00879 | F380Y/beta2Delta -0.0427 | F380Y/beta4 0.0219 | [1] -0.0278 | R275C -0.00699 | R275C/beta1 0.0051 | R275C/beta2Delta -0.0229 | R275C/beta4 0.0362 | R275C/Slo1WT/beta2 0.000473

Cc1ccc(S(=O)(=O)NC(=O)Nc2nc(-c3ccc(C)c(Cl)c3)c(C)s2)cc1
active: F380Y/beta1 0.176 | F380Y/beta4 0.19 | [1] 0.156 | R275C 0.265 | R275C/beta1 0.24 | R275C/beta4 0.211
inactive: F380Y 0.099 | F380Y/beta2Delta 0.0427 | R275C/beta2Delta 0.0622 | R275C/Slo1WT/beta2 0.0547

CCCCC#Cc1ccc(C(=O)NNC(=O)Nc2ccccc2)o1
inactive: F380Y 0.0775 | F380Y/beta1 -0.0382 | F380Y/beta2Delta 0.0115 | F380Y/beta4 0.00448 | [1] -0.0213 | R275C 0.0317 | R275C/beta1 0.0182 | R275C/beta2Delta -0.00673 | R275C/beta4 -0.0333 | R275C/Slo1WT/beta2 0.023
